Laboratory results as given in article PMC11006913.
Numbering of substitutions follows the chain as printed.

Assays:
Test in all cases: PBM; 200 nM protein, PBS
Settings in all cases: dsDNA, one strand shown
MSX2 [1] = target: MSX2 (Homo sapiens, UniProt P35548 130-214, R199I)
ALX3 [2] = target: ALX3 (Homo sapiens, UniProt O95076 139-225, N203Q)
MSX2 [3] = target: MSX2 (Homo sapiens, UniProt P35548 130-214)
ALX3 [4] = target: ALX3 (Homo sapiens, UniProt O95076 139-225)
ALX3 [5] = target: ALX3 (Homo sapiens, UniProt O95076 139-225, L168Q)
ALX3 [6] = target: ALX3 (Homo sapiens, UniProt O95076 139-225, L168V)
MSX2 [7] = target: MSX2 (Homo sapiens, UniProt P35548 130-214, F161Y)
ALX3 [8] = target: ALX3 (Homo sapiens, UniProt O95076 139-225, N203S)
PROP1 [9] = target: PROP1 (Homo sapiens, UniProt O75360 56-141)
PROP1 [10] = target: PROP1 (Homo sapiens, UniProt O75360 56-141, R99H)
VAX1 [11] = target: VAX1 (Homo sapiens, UniProt Q5SQQ9 86-172)
PROP1 [12] = target: PROP1 (Homo sapiens, UniProt O75360 56-141, F88S)
VAX1 [13] = target: VAX1 (Homo sapiens, UniProt Q5SQQ9 86-172, T142I)
VAX1 [14] = target: VAX1 (Homo sapiens, UniProt Q5SQQ9 86-172, K157R)
PITX2 = PITX2 (Homo sapiens, UniProt Q99697 72-157)
NKX2-6 [15] = target: T1, NKX2-6 (Homo sapiens, UniProt A6NCS4 118-204)
T1 sequence: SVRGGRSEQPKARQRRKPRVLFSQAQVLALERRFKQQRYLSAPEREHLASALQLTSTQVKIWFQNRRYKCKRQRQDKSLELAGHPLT

NKX2-6 [16] = target: T2, NKX2-6 (Homo sapiens, UniProt A6NCS4 118-204, F151L)
T2 sequence: T1 sequence with F34L

MSX2 (Homo sapiens, UniProt P35548 130-214, F161Y), sequence (P35548 130-214 F161Y): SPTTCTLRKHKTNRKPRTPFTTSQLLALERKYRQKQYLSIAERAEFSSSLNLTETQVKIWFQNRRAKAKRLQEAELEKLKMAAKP
MSX2 (Homo sapiens, UniProt P35548 130-214), sequence (P35548 130-214): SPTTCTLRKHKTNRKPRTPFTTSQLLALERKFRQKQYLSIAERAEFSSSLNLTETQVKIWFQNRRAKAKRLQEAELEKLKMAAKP
VAX1 (Homo sapiens, UniProt Q5SQQ9 86-172, K157R), sequence (Q5SQQ9 86-172 K157R): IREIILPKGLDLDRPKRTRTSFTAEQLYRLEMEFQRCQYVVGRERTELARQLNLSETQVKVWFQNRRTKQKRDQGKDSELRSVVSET
VAX1 (Homo sapiens, UniProt Q5SQQ9 86-172, T142I), sequence (Q5SQQ9 86-172 T142I): as the sequence (Q5SQQ9 86-172 K157R) above, with T57I, R72K counted along it
VAX1 (Homo sapiens, UniProt Q5SQQ9 86-172), sequence (Q5SQQ9 86-172): as the sequence (Q5SQQ9 86-172 K157R) above, with R72K counted along it
MSX2 (Homo sapiens, UniProt P35548 130-214, R199I), sequence (P35548 130-214 R199I): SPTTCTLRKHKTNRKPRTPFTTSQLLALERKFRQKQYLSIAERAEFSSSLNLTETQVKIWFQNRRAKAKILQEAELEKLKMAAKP
PROP1 (Homo sapiens, UniProt O75360 56-141, R99H), sequence (O75360 56-141 R99H): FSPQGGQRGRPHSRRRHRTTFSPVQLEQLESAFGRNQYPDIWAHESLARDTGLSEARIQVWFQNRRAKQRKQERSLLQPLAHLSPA
ALX3 (Homo sapiens, UniProt O95076 139-225, L168Q), sequence (O95076 139-225 L168Q): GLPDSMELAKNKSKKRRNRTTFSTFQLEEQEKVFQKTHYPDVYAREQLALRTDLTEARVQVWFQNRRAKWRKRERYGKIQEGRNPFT
ALX3 (Homo sapiens, UniProt O95076 139-225), sequence (O95076 139-225): as the sequence (O95076 139-225 L168Q) above, with Q30L counted along it
ALX3 (Homo sapiens, UniProt O95076 139-225, L168V), sequence (O95076 139-225 L168V): as the sequence (O95076 139-225 L168Q) above, with Q30V counted along it
PROP1 (Homo sapiens, UniProt O75360 56-141), sequence (O75360 56-141): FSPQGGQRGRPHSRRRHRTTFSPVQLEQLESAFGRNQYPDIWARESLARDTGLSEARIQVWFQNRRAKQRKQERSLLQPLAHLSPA
ALX3 (Homo sapiens, UniProt O95076 139-225, N203Q), sequence (O95076 139-225 N203Q): as the sequence (O95076 139-225 L168Q) above, with Q30L, N65Q counted along it
ALX3 (Homo sapiens, UniProt O95076 139-225, N203S), sequence (O95076 139-225 N203S): as the sequence (O95076 139-225 L168Q) above, with Q30L, N65S counted along it
PROP1 (Homo sapiens, UniProt O75360 56-141, F88S), sequence (O75360 56-141 F88S): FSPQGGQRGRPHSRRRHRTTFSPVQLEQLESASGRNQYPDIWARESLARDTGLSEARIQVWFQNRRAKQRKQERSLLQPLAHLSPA

GCTCCAGC
binding signal (MSX2 [1]): 9.46 upbm affinity estimate (log intensity, higher = more binding, comparable within an allelic series) | binding signal (ALX3 [2]): 7.72 upbm affinity estimate (log intensity, higher = more binding, comparable within an allelic series) | binding signal (MSX2 [3]): 9.45 upbm affinity estimate (log intensity, higher = more binding, comparable within an allelic series) | binding signal (ALX3 [4]): 7.57 upbm affinity estimate (log intensity, higher = more binding, comparable within an allelic series) | binding signal (ALX3 [5]): 7.7 upbm affinity estimate (log intensity, higher = more binding, comparable within an allelic series) | binding signal (ALX3 [6]): 7.6 upbm affinity estimate (log intensity, higher = more binding, comparable within an allelic series) | binding signal (MSX2 [7]): 9.5 upbm affinity estimate (log intensity, higher = more binding, comparable within an allelic series) | binding signal (ALX3 [8]): 7.72 upbm affinity estimate (log intensity, higher = more binding, comparable within an allelic series)

AATTTTTA
binding signal (MSX2 [1]): 11.1 upbm affinity estimate (log intensity, higher = more binding, comparable within an allelic series) | binding signal (MSX2 [3]): 11.9 upbm affinity estimate (log intensity, higher = more binding, comparable within an allelic series) | binding signal (MSX2 [7]): 11.6 upbm affinity estimate (log intensity, higher = more binding, comparable within an allelic series)

CCCTAGCG
binding signal (MSX2 [1]): 9.48 upbm affinity estimate (log intensity, higher = more binding, comparable within an allelic series) | binding signal (MSX2 [3]): 9.29 upbm affinity estimate (log intensity, higher = more binding, comparable within an allelic series) | binding signal (PROP1 [9]): 6.52 upbm affinity estimate (log intensity, higher = more binding, comparable within an allelic series) | binding signal (PROP1 [10]): 6.7 upbm affinity estimate (log intensity, higher = more binding, comparable within an allelic series) | binding signal (VAX1 [11]): 6.79 upbm affinity estimate (log intensity, higher = more binding, comparable within an allelic series) | binding signal (PROP1 [12]): 6.73 upbm affinity estimate (log intensity, higher = more binding, comparable within an allelic series) | binding signal (MSX2 [7]): 9.37 upbm affinity estimate (log intensity, higher = more binding, comparable within an allelic series) | binding signal (VAX1 [13]): 7.2 upbm affinity estimate (log intensity, higher = more binding, comparable within an allelic series) | binding signal (VAX1 [14]): 6.92 upbm affinity estimate (log intensity, higher = more binding, comparable within an allelic series)

AGCCCACC
binding signal (MSX2 [1]): 9.45 upbm affinity estimate (log intensity, higher = more binding, comparable within an allelic series) | binding signal (MSX2 [3]): 9.52 upbm affinity estimate (log intensity, higher = more binding, comparable within an allelic series) | binding signal (MSX2 [7]): 9.47 upbm affinity estimate (log intensity, higher = more binding, comparable within an allelic series)

AATTACTG
binding signal (MSX2 [1]): 12.1 upbm affinity estimate (log intensity, higher = more binding, comparable within an allelic series) | binding signal (MSX2 [3]): 13.3 upbm affinity estimate (log intensity, higher = more binding, comparable within an allelic series) | binding signal (MSX2 [7]): 12.9 upbm affinity estimate (log intensity, higher = more binding, comparable within an allelic series)

GACCTCCC
binding signal (MSX2 [1]): 9.42 upbm affinity estimate (log intensity, higher = more binding, comparable within an allelic series) | binding signal (PITX2): 8.09 upbm affinity estimate (log intensity, higher = more binding, comparable within an allelic series) | binding signal (MSX2 [3]): 9.46 upbm affinity estimate (log intensity, higher = more binding, comparable within an allelic series) | binding signal (MSX2 [7]): 9.44 upbm affinity estimate (log intensity, higher = more binding, comparable within an allelic series)

CAATCAAA
binding signal (MSX2 [1]): 10.9 upbm affinity estimate (log intensity, higher = more binding, comparable within an allelic series)

AGCTATTA
binding signal (MSX2 [1]): 11.1 upbm affinity estimate (log intensity, higher = more binding, comparable within an allelic series) | binding signal (MSX2 [3]): 12.1 upbm affinity estimate (log intensity, higher = more binding, comparable within an allelic series) | binding signal (MSX2 [7]): 11.9 upbm affinity estimate (log intensity, higher = more binding, comparable within an allelic series)

GATGTTTA
binding signal (MSX2 [1]): 10.5 upbm affinity estimate (log intensity, higher = more binding, comparable within an allelic series) | binding signal (MSX2 [3]): 10.9 upbm affinity estimate (log intensity, higher = more binding, comparable within an allelic series) | binding signal (MSX2 [7]): 10.8 upbm affinity estimate (log intensity, higher = more binding, comparable within an allelic series)

CGGCGGCA
binding signal (MSX2 [1]): 9.49 upbm affinity estimate (log intensity, higher = more binding, comparable within an allelic series) | binding signal (MSX2 [3]): 9.38 upbm affinity estimate (log intensity, higher = more binding, comparable within an allelic series) | binding signal (MSX2 [7]): 9.41 upbm affinity estimate (log intensity, higher = more binding, comparable within an allelic series)

GGCCAGCA
binding signal (MSX2 [1]): 9.48 upbm affinity estimate (log intensity, higher = more binding, comparable within an allelic series) | binding signal (NKX2-6 [15]): 9.51 upbm affinity estimate (log intensity, higher = more binding, comparable within an allelic series) | binding signal (MSX2 [3]): 9.54 upbm affinity estimate (log intensity, higher = more binding, comparable within an allelic series) | binding signal (VAX1 [11]): 7.05 upbm affinity estimate (log intensity, higher = more binding, comparable within an allelic series) | binding signal (NKX2-6 [16]): 9.32 upbm affinity estimate (log intensity, higher = more binding, comparable within an allelic series) | binding signal (MSX2 [7]): 9.57 upbm affinity estimate (log intensity, higher = more binding, comparable within an allelic series) | binding signal (VAX1 [13]): 7.11 upbm affinity estimate (log intensity, higher = more binding, comparable within an allelic series) | binding signal (VAX1 [14]): 7.17 upbm affinity estimate (log intensity, higher = more binding, comparable within an allelic series)

GAAGCAGC
binding signal (MSX2 [1]): 9.64 upbm affinity estimate (log intensity, higher = more binding, comparable within an allelic series) | binding signal (MSX2 [3]): 9.57 upbm affinity estimate (log intensity, higher = more binding, comparable within an allelic series) | binding signal (VAX1 [11]): 7.06 upbm affinity estimate (log intensity, higher = more binding, comparable within an allelic series) | binding signal (MSX2 [7]): 9.57 upbm affinity estimate (log intensity, higher = more binding, comparable within an allelic series) | binding signal (VAX1 [13]): 7.19 upbm affinity estimate (log intensity, higher = more binding, comparable within an allelic series) | binding signal (VAX1 [14]): 6.96 upbm affinity estimate (log intensity, higher = more binding, comparable within an allelic series)
